Source: PubChem
GLP1R cytotox: cytotoxicity in counter-screen for GLP-1R inverse agonists. HEK293 cAMP-luciferase reporter cells, luminescence, 24 h. Potency, µM (doses to about 38.3 µM), inactives show top-dose activity change, negative = inhibition, most hits filed as inhibitors. 0.13% of 410,000 active;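 note: loss of luciferase light is scored as toxicity; % is set by controls: 0 for no effect and ±100 for the full control effect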
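1536-well qHTS counterscreen of the MLSMR; 200 cells/uL, 12 h pre-incubation, 23 nL cpd, 24 h at 37 deg C 5% CO2, luciferase detection reagent, 12 min RT, luminescence. Inhibition = undesired.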
GLP1R inv ag: acts as inverse agonist at human GLP-1 receptor. P43220. 1.6% of 410,000 active. AID 624417. HEK293 GLP-1R CRE-luciferase, luminescence, 24 h; GLP-1R form is constitutively active. Potency, µM (top dose mostly 38.3 µM), for inactives: at the top dose activity change, negative = inhibition, hits mostly inhibitors; note: % is set by controls: 0 for no effect and ±100 for the full control effect; nearly all actives have a fitted effect of over 55% in size
Target sequence (P43220 whole entry, looked up): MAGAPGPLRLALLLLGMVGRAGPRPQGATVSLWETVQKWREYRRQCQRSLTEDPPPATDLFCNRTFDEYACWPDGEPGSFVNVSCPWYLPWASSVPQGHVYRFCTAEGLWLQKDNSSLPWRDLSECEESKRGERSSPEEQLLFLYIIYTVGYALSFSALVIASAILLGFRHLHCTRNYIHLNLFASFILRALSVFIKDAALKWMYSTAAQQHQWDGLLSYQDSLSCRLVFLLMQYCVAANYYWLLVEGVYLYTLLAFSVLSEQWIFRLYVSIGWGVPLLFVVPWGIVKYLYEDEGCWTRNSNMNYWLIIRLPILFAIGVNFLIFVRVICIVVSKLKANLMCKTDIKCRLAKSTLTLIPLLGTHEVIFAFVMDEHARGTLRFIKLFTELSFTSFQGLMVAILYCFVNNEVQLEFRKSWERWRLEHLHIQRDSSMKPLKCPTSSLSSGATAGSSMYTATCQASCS
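Luminescence readout: a drop in cAMP-driven luciferase signal flags inverse agonism at a constitutively active GLP-1R stably expressed in HEK293. Compound exposure lasted 24 hr at 37 deg C, 5% CO2.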
Gal4-VP16 FLuc: inhibits Gal4-VP16 luciferase reporter, ROR gamma counter-screen. Potency, µM (series often up to 53.6 µM), without a hit: at the highest dose activity, negative = inhibition, most hits filed as inhibitors. 3.5% of 310,000 active. Drosophila S2 Gal4-VP16 UAS-luciferase, luminescence, 20 h;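 note: Gal4-VP16 expression switched on by copper sulfate through the metallothionein promoter; % is set by controls: 0 for no effect and ±100 for the full control effect; nearly all actives have a fitted effect of over 50% in size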
RORgamma inh: ROR gamma (mouse) transcription inhibition | 5.4% of 310,000 active | Drosophila S2 Gal4-RORgamma UAS-luciferase reporter, 20 h | Potency, µM (top dose mostly 53.6 µM), for inactives: top-dose activity change, negative = inhibition, usual class: inhibitors | P51450 | AID 2551; note: % is set by controls: 0 for no effect and ±100 for the full control effect; nearly all actives have a fitted effect of over 60% in size
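Compounds are pin-transferred onto Drosophila Schneider cells expressing a copper-inducible Gal4–ROR gamma transactivation domain fusion. After 1 hr, copper sulfate is added to 700 uM final; luciferase is read 20 hr later.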
GLP-1R agonist: activates the human GLP-1 receptor | Potency, µM (highest dose often 45.6 µM), for the others: at the highest dose activation, most hits filed as activators | AID 624172 | HEK293 GLP-1R CRE-luciferase, luminescence, 4-6 h; cells express a hypersensitive GLP-1R form | 0.007% of 380,000 active | P43220; note: % of control where 0% means no effect
Active calls of the source: *; u = inconclusive; x = not tested or not shown; [ ] = dose if it differs, or a comment. Sampled rows, rich in hits. Any-hit rate of the full collection: about 5.9%. Calls come from the whole dose curve; as a rule, active = well fitted curve in the direction sought with a large enough effect; inconclusive = small, poorly fitted or top-dose-only effect, or another doubt; inactive = no such curve, though single readings can be large; an effect the other way counts as inactive or inconclusive. Potency is the fitted concentration of half-maximal effect.

SMILES | GLP1R cytotox | GLP1R inv ag | Gal4-VP16 FLuc | RORgamma inh | GLP-1R agonist
CC(=O)OCC(NC(=O)C(COCc1ccccc1)NC(=O)OC(C)(C)C)C1OC(n2cc(C)c(=O)[nH]c2=O)C(OC(C)=O)C1OC(C)=O (stereo not given) | x | x | 0% | 19% | x
CC(C)N(C(=O)CSc1nc2ccccc2n1Cc1ccccc1)C(C)C | -5% | u | u | u | 8%
O=C(COc1ccc2c(c1)OCO2)Nc1nccs1 | 13% | u | u | 10µM* | -1%
CCc1cccc(CC)c1N(COC)C(=O)Cn1c(C)nc2ccccc21 | 7% | 2.2µM* | x | x | x
Cc1cc(C)cc(C(=O)Nc2nc3ccccc3[nH]2)c1 | u | u | 10µM* | 6.3µM* | 11%
COc1ccccc1-c1nnc(NC(=O)CCS(=O)(=O)c2ccccc2)o1 | -6% | -3% | 10µM* | 10µM* | 6%
C[C@@H]1CN([C@@H](C)CO)C(=O)c2cc(NC(=O)C3CC3)ccc2O[C@@H]1CN(C)Cc1ccc(Cl)c(Cl)c1 | -24% | 11µM* | x | x | -1%
CCOc1ccc(-c2cc(C(=O)Nc3ccc(C)c(NS(C)(=O)=O)c3)[nH]n2)c(C)c1 | u | 7.1µM* | x | x | -3%
Clc1ccc(-c2cc3ncc4c(n3n2)-c2ccccc2OC4)cc1 | -11% | 13% | x | x | -3%
COC(=O)C1(C)C=C2C(=C(c3ccccc3)C(=O)C2C)CN1 (stereo not given) | x | x | 25% | 2% | x
O=C(Nc1ccc(N2CCOCC2)c(S(=O)(=O)Nc2ccccc2Cl)c1)c1ccc(F)cc1 | -6% | 10µM* | x | x | 1%
O=C(/C=C/c1ccccc1)CC(O)(c1ccccc1)C(F)(F)F (stereo not given) | 2% | 11µM* | u | u | -6%
Cc1ccc(N2C(=O)c3ccccc3C2Nc2ccccc2)nc1 (stereo not given) | 8% | u | 15% | 18% | 9%
CC(=O)Oc1cc2c(c(C)c1OC(C)=O)CC=C1[C@]3(C)CC[C@]4(C)CC[C@@](C)(C(=O)O)CC4[C@]3(C)CC[C@]12C (stereo not given in full) | x | x | 11µM* | u | x
N#CC1=C(N)N(c2ccc(Cl)cc2)C2=C(C(=O)CCC2)C1c1cc(CN2CCOCC2)cs1 (stereo not given) | -1% | -2% | x | x | x
COc1ccc(-c2cc(C(=O)O)c(C)o2)cc1OC | -22% | -3% | 0.89µM* | u | -12%
Cc1ccc[n+](CC(=O)Nc2c(Cl)cc(Cl)cc2Cl)c1 | 6% | -2% | 2% | 13µM* | -13%
Cc1cccc(Cn2c(NCC(C)O)nc3c2c(=O)n(C)c(=O)n3C)c1 (stereo not given) | 15% | -12% | u | -32% | 10%
CCCCn1c(NC(=O)c2ccccc2Cl)c(C#N)c2nc3ccccc3nc21 | 465% | 5.6µM* | u | 13% | -4%
C=CC[n+]1c(/C=C2\C=Cc3cc(C)ccc3N2CC)ccc2ccccc21 | -15% | u | 3.2µM* | u | -7%
Cc1cccc(NC(=O)CCCN2C(=S)NC(C)(C)CC2C)c1C (stereo not given) | 11% | 8% | -24% | 11µM* | 7%
CCOc1ccc2nc(NC(=O)c3cnccn3)sc2c1 | 10% | 7% | u | 1.6µM* | -5%
CCc1nn2c(=O)cc(COC(=O)c3cccc(NC(=O)CCc4ccccc4)c3)nc2s1 | 7% | 0% | x | x | x
Cc1ccccc1-c1nc(CN(Cc2c(C)nn(C)c2C)C2CC2)c(C)o1 | -1%[7.66 µM] | -7%[7.66 µM] | 13µM* | 5.6µM* | 16%
Cc1ccc(C)c(NC(=S)NC(=O)c2cncc(Br)c2)c1 | u | -23% | x | x | -3%
SMILES | GLP1R cytotox | GLP1R inv ag | Gal4-VP16 FLuc | RORgamma inh | GLP-1R agonist
CC(C)=CCC/C(C)=C/CO/N=C1/C[C@@H](O)[C@@H](O)[C@@H]2[C@@H]3C(=O)N(Cc4ccc5c(c4)OCO5)C(=O)[C@H]3CC[C@H]12 | x | x | -9%[10 µM] | 0%[10 µM] | x
O=C(CCC1N=C2c3ccccc3N=C(SCc3cccc(F)c3)N2C1=O)NCCc1ccccc1 (stereo not given) | 2% | -6% | x | x | x
COc1ccc2c(CCNC(N)=S)c[nH]c2c1 | -15% | 5% | -2% | -27% | 2%
C=CCNC(=O)CC(=O)N/N=C/c1cccc(C)c1 | -17% | 1% | -14% | -11% | 9%
CC(=O)Nc1cccc(-c2nnc(SCC(=O)c3cc([N+](=O)[O-])ccc3Br)o2)c1 | -6% | -14% | x | x | x
CCOc1ccc(CCNC(=O)c2cc3c(s2)-c2ccccc2OC3)cc1OCC | -16% | -35% | x | x | -8%
COc1ccccc1C(=O)NNC(=S)NC(=O)c1sc2ccccc2c1Cl | -2% | 1% | 13µM* | 13µM* | -19%
CC(C)CC(c1nnnn1CC1CCCO1)N1CCN(c2cccc(Cl)c2)CC1 (stereo not given) | -11% | -24% | -1% | u | -7%
C(=N\Nc1nc2ccccc2[nH]1)/C1CCCCC1 | u | -32% | u | 11µM* | 1%
COc1ccc(N2CCN(CCCNC(=O)c3sc4ncccc4c3-n3cccc3)CC2)cc1 | 0% | u | x | x | x
CCN(CC(=O)Nc1ccccc1Br)Cc1nc2ccccc2c(=O)[nH]1 | -24% | -43% | u | 11µM* | 29%
COc1ccc(CCNC(=O)CSc2nc3nc(C)c(Cc4ccc(C)cc4)c(C)n3n2)cc1OC | -19% | -14% | x | x | x
COC(=O)c1c(-c2ccc(C)cc2)csc1NC(=S)NC(=O)c1ccc(F)cc1 | -5% | 26% | 5µM* | 2.5µM* | 2%
FC(F)(F)c1ccccc1-n1c(-c2ccco2)n[nH]c1=S | 3% | u | u | 14µM* | -1%
S=C1CCSc2ccc(Cl)cc2N1 | u | 15% | 10µM* | 4µM* | -2%
COc1ccc(-n2c(C)nc3cc(C(=O)NCCN4CCOCC4)ccc32)cc1 | -17% | 0% | 6% | 1% | 1%
Cc1ccc(NC(=S)Nc2ccc(S(=O)(=O)Nc3ncccn3)cc2)cc1Cl | x | x | u | 32µM* | x
CC(C)NC(=O)c1ccc(-n2c(-c3ccccc3)cc3c2CCCCC3)cc1 | -3% | 8% | x | x | x
Cn1nnc2c(N3CCN(c4ccc(F)cc4)CC3)ncnc21 | -12% | 30% | x | x | x
COc1ccc2sc(N(CCCN(C)C)C(=O)c3ccc(C(=O)c4ccccc4)cc3)nc2c1 | u | 7.1µM* | x | x | -2%
COc1cccc2sc(N3CCN(C(=O)CS(=O)(=O)c4ccc(Cl)cc4)CC3)nc12 | 3% | -24% | x | x | x
